# According to PubChem BioAssay AID588342 (National Center for Advancing Translational Sciences (NCATS), 2011):
# The campaign covered roughly 360,000 compounds. About 25,000 (6.9%) were called active. Inconclusive results (about 9%) are left out. The full list was thinned out, with actives kept by preference. Unmarked numbers belong to inactive results. Calls follow the shape of the dose curve; as a rule, active = well fitted inhibition curve with a large enough effect; inconclusive = small, poorly fitted or top-dose-only effect; inactive = flat fitted curve, though single readings scatter.
# Target: Luciferin 4-monooxygenase (Photinus pyralis) (UniProt P08659)
# Assay: qHTS profiling assay for firefly luciferase inhibitor/activator using purifed enzyme and Km concentrations of substrates (counterscreen for miR-21 project); also: nearly all actives have a fitted effect of over 55% in size;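 as to activity change, negative = inhibition: plate controls were vehicle for no effect and reference inhibitor for full effect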
# Conditions: purified FLuc, luminescence inhibition; series mostly up to 57.5 µM; activity change, negative = inhibition: at the top concentration
# Method in brief: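 Biochemical qHTS of compounds, final roughly 60 µM downward over six points, against 10 nM purified firefly luciferase using Km concentrations of substrates (10 uM D-luciferin, 10 uM ATP) in Tris acetate pH 7.5 buffer; luminescence output.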
# Potency is read from the fitted curve at half-maximal effect.
# Luciferin 4-monooxygenase (Photinus pyralis), sequence (P08659 whole entry, looked up): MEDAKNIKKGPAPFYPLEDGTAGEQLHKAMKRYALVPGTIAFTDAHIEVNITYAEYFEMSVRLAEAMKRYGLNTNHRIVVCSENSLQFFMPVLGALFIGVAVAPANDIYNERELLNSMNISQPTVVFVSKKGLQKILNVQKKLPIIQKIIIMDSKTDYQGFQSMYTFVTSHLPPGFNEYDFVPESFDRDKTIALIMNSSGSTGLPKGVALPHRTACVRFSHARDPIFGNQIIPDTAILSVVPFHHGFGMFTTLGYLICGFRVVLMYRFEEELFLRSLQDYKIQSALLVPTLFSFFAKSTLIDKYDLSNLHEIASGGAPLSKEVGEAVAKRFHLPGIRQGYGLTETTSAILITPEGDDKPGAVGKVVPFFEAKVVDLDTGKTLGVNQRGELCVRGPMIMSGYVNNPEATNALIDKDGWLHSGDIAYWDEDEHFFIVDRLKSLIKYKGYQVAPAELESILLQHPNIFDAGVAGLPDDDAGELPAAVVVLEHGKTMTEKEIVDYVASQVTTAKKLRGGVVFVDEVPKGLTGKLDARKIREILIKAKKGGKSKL
Structure (SMILES),"activity change, negative = inhibition [%]",Potency
O=C1c2ccccc2C(=O)N1CCOc1ccc(F)cc1,–,13.5 µM (active)
COc1ccc(C(=O)NC(=S)Nc2ccc(Cl)cn2)cc1OC,-5.46,–
CCC1C=C(c2ccccc2)C=CN=C1N(CC)CC (stereo not drawn),0.24,–
O=C(Cc1ccccc1)Nc1ccc(NC(=O)c2cccnc2)cc1,-2.2,–
CC(=O)c1nn(-c2cccc(Br)c2)cc1C(=O)c1cccc2ccccc12,-2.37,–
COc1cc(Cl)c(NC(=O)CC(C)S(=O)(=O)c2cc3c(cc2C)NC(=O)CO3)c(OC)c1 (stereo not drawn),4.64,–
COCc1c(N)c(C)nc(Cl)c1C#N,–,10.7 µM (active)
O=C(NCc1ccc(Cl)c(Cl)c1)c1cccnc1,3.25,–
COc1ccc(-c2csc(-c3cccs3)n2)cc1OC,–,23.9 µM (active)
CC(C)(C)c1ccc(C(=O)N2CCC(c3nc(-c4ccc(S(=O)(=O)N5CCCC5)cc4)no3)CC2)cc1,-17,–
COc1cc(C(=O)Nc2cc(C(F)(F)F)ccc2-n2cncn2)cc(OC)c1OC,-1.82,–
CCC(=O)Nc1ccccc1-c1nc2ccccc2n(CC(=O)Nc2ccc(C)c(C)c2)c1=O,-0.959,–
COC(=O)c1ccc(NS(=O)(=O)c2cc3c4c(c2)C(C)C(=O)N4CCC3)cc1 (stereo not drawn),-0.997,–
Cc1cc(C)nc(S/C=C/C(=O)c2ccccc2)n1,–,3.79 µM (active)
COc1ccc2oc(N)c(C=O)c(=O)c2c1,-4.85,–
CCOc1cccc(CC(=O)N2CCc3c([nH]c4ccccc34)C2c2ccc(F)cc2)c1OCC (stereo not drawn),1.15,–
Cc1nn(Cc2ccccc2)c(C)c1C(=O)N1CCN(CC(=O)Nc2ccccc2Cl)CC1,0.182,–
CCOC(=O)c1c(NC(=O)/C=C/c2ccc(OC)cc2)sc2c1CCC(C)C2 (stereo not drawn),-4.98,–
O=C(NCc1ccco1)C1CCCN1S(=O)(=O)c1ccccc1C(F)(F)F (stereo not drawn),-1.66,–
COC(=O)c1cc(S(=O)(=O)N2CCN(c3cc(Cl)ccc3C)CC2)c[nH]1,-8.69,–
Cc1cccc(N2CCN(C(=O)Cn3ncc4c5ccccc5n(C)c4c3=O)CC2C)c1 (stereo not drawn),-17.6,–
COc1ccc(C(=O)COC(=O)c2ccc3ccccc3n2)cc1,–,21.3 µM (active)
COc1ccc(CCNCc2c(-c3ccccc3)n(C)c3ccccc23)cc1,-0.95,–

Structure (SMILES),"activity change, negative = inhibition [%]",Potency
CC(C)c1ccc(NC(=O)Cn2nnc(C(=O)NCCc3ccccc3)c2N)cc1,-5.02,–
COc1ccc2cc(CNc3ccc(OC)c(OC)c3)c(=O)n(CC(=O)Nc3ccccc3F)c2c1,5.48,–
O=C(CSc1oc(-c2ccco2)nc1S(=O)(=O)c1ccc(Cl)cc1)c1ccccc1,1.52,–
CC(=O)Nc1ccc(NC(=O)COC(=O)c2ccccc2C(=O)c2ccccc2)cc1,-0.276,–
N/C(=N\OC(=O)/C=C/c1ccccc1)c1ccc(Br)cc1,-17,–
Cc1ccc(NC(=O)C(Cc2ccccc2)NS(=O)(=O)c2ccc3c(c2)oc(=O)n3C)cc1C (stereo not drawn),0.393,–
O=C(Nc1ccc(Cl)cc1)Nc1ccc(Oc2cccnc2)nc1,-28.9,–
COCCNC(=O)Nc1ccc2nc(-c3ccco3)c(-c3ccco3)nc2c1,–,21.3 µM (active)
CN(C)CCN=c1cc(-c2ccccc2)oc2ccc(Cl)cc12,–,6.01 µM (active)
CCNC(=O)CC1C(=O)N(c2ccc(F)cc2)C(=O)N1CCc1sccc1C (stereo not drawn),-2.04,–
CCCCn1nc(C(=O)OCC(=O)Nc2sccc2C(N)=O)c2ccccc2c1=O,-1.34,–
CCOC(=O)c1ccc(NC(=O)c2c(NCc3cccc(OC)c3)sc3c2CCC3)cc1,0.213,–
Cc1ccccc1C(=O)NCc1nc(-c2ccc(Cl)cc2)no1,-1.77,–
COc1ccc(N2CCN(C(=O)c3ccccc3NC(=O)C3=C(C)OCCS3)CC2)cc1,1.81,–
CC(C)(C)c1cc(=O)n2c(nc3ccccc32)[nH]1,–,21.3 µM (active)
Cc1cc(C(F)(F)F)nc(SCC(=O)Nc2nccs2)n1,6.31,–
O=C(Nc1ccc2c(c1)OCO2)c1sc2cc(Cl)ccc2c1Cl,-3.98,–
CCOc1ccc(C(=O)NCC(=O)N2CCN(c3ccc(C(F)(F)F)cn3)CC2)cc1,6.42,–
O=C(Nc1ccccc1C(=O)N1CCCCC1)c1ccco1,2.11,–
Cc1ccc(Cc2nc(-c3cccc(C)c3)no2)cc1,–,10.7 µM (active)
Cc1ccccc1Nc1scc(-c2ccc(Br)cc2)[n+]1-c1ccccc1C,-1.41,–
C=CCC(Nc1ccccc1)c1cccc(OC)c1OC (stereo not drawn),-12.1,–
CC(NC(=O)Nc1cccc([N+](=O)[O-])c1)c1ccc2c(c1)OCO2 (stereo not drawn),-1.01,–

Structure (SMILES),"activity change, negative = inhibition [%]",Potency
O=C(CCS(=O)(=O)Cc1ccccc1)Nc1ccc2c(c1)OCCO2,-1.15,–
NS(=O)(=O)c1ccc2nc(NC(=O)COc3ccccc3)sc2c1,0.17,–
COc1ccc2oc(=O)cc(-c3cc4ccccc4o3)c2c1,6.35,–
O=C(N/N=C\c1cccc(Br)c1)c1ccccc1-n1cccc1,0.179,–
COc1ccc(C(=O)COC(=O)CCCC(=O)Nc2cc(C(F)(F)F)ccc2Cl)cc1,–,2.13 µM (active)
CCOC(=O)N1CCN(C(=O)COC(=O)c2cccc(S(C)(=O)=O)c2)CC1,-1.79,–
Cc1ccc(OC(=O)c2cc3ccccc3o2)cc1,–,0.757 µM (active)
CCOc1ccc(-c2cc(C)n3nc(C(=O)Nc4ccc(C)c(C)c4)cc3n2)cc1,2.77,–
COc1ccc(-n2c(-c3ccc(OC)c(OC)c3)n[nH]c2=S)cc1,0.218,–
Nc1nonc1-n1nnc(C(=O)N/N=C/c2c[nH]c3ccccc23)c1-c1ccccc1,-1.39,–
COc1ccccc1NC(=O)c1cc(C2CC2)nc2c1c(C)nn2-c1ccc(C)cc1,2.95,–
Cc1ccc(Cl)cc1NC(=O)c1ccccn1,–,16.9 µM (active)
CCCn1c(NCc2ccc(N(CC)CC)cc2)nc2ccccc21,-3.91,–
COc1ccc(C2(Nc3cccc(F)c3)C(=O)c3ccccc3C2=O)cc1,1.56,–
Oc1ccc(N=Cc2c(O)ccc3ccccc23)cc1,–,16.9 µM (active)
CN(C)CCCN(C(=O)c1ccc(S(=O)(=O)N2CCCCCC2)cc1)c1nc2ccc(Br)cc2s1,1.44,–
CCOC(=O)c1ccc(NC(=O)Cn2cc(S(=O)(=O)Cc3ccccc3F)c3ccccc32)cc1,-13.5,–
CN1CCN(C(=O)C(=O)c2cn(CC(=O)N3CCCC3)c3ccccc23)CC1,4.17,–
COc1cc(/C=N/Nc2nn3cnnc3c3ccccc23)cc(OC)c1OC,–,0.953 µM (active)
Cc1ccccc1C(=O)NC(=S)Nc1ccc(N2CCN(C(=O)c3ccccc3)CC2)cc1,2.99,–
CCOCCCNC(=O)c1ccc2nc(CCc3ccccc3)oc2c1,-12.1,–
Cc1ccc(-c2cn3cc([N+](=O)[O-])ccc3n2)cc1,–,0.757 µM (active)
